The panel holds about 83,000 compounds, 20% with a hit somewhere; the sample as a whole holds those more often.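 How to read the values: 0–100, growth inhibition (40 = 60% inhibited); 0, no net growth; -100 to 0, cell death (-40 = 40% of starting cells died; -100 = all dead).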 Active and inactive are the calls of the source. How the source made its calls: active means growth percent below 10; inactive means the rest.
Test system: HCT-15 colon
Experiment: NCI-60 one-dose screen, 48 h (100 = growth as untreated, 0 = no growth, -100 = all killed)
Details: 10 µM unless noted

Row | SMILES | growth
1 | O=C1c2ccccc2NC(c2cn(-c3ccccc3)nc2-c2cccnc2)N1Cc1ccccc1 (stereo unspecified) | 84.7% (inactive)
2 | COc1cnc2c(c1)C(=O)c1c-2n(CCCNCCN2CCOCC2)c(=O)c2cc([N+](=O)[O-])ccc12 | 0.784% (active)
3 | CCCCC[C@H]1C/C=C2/C(=O)C=C[C@@H]2C/C=C\CCCC(=O)O[C@@H](CCCCC)C/C=C2/C(=O)C=C[C@@H]2C/C=C\CCCC(=O)O1 | -54.5% (active)
4 | COc1ccc2c(c1)c(-c1nc(-c3c[nH]c4ncccc34)cs1)cn2CCCN1CCCCC1 | -5.93% (active)
5 | CCN(CC)CCCCCCNc1ccnc2cc(Cl)ccc12 | 92.6% (inactive)
6 | N#Cc1c(-c2ccc(O)cc2)c2c(N)nn(-c3ccccc3)c2[nH]c1=O | 109% (inactive)
7 | CC(C)(C)c1[nH]nc2c1C(c1cc3ccccc3[nH]c1=O)Nc1cc(C(=O)OCc3ccccc3)ccc1N2 (stereo unspecified) | 55.3% (inactive)
8 | c1cnc2[nH]cc(-c3csc(-c4cn(CCCN5CCCCC5)c5ccccc45)n3)c2c1 | 4.45% (active)
9 | COC(=O)[C@]12CC[C@@H](C)[C@H](C)[C@@H]1C1=CC[C@@H]3[C@@]4(C)CC(=O)[C@H](OC(=O)c5ccco5)[C@@]5(C)COC(=C45)C[C@@]3(C)[C@]1(C)CC2 | 24.1% (inactive)
10 | O=C1/C(=C\C(Cl)=C/c2ccc([N+](=O)[O-])cc2)SC(=S)N1CCc1ccc(O)cc1 | -49.9% (active)
11 | O=c1c(CNc2ccc(S(=O)(=O)Nc3ncccn3)cc2)coc2ccccc12 | 84.5% (inactive)
12 | CCN(CC)CCCCCNc1cc(OC(=O)c2ccccc2)cc2cccnc12 | 78.5% (inactive)
13 | COc1cc2c(cc1-c1c(C)noc1C)ncc1nc(C3CC3)n([C@H](C)COC(F)F)c12 | 23.9% (inactive)
14 | COc1cc2nc(Cl)nc(Nc3cccc(C(=O)/C=C/c4ccc(F)cc4)c3)c2cc1OC | -4.45% (active)
15 | CN1CCN(CCOc2ccc(-c3cnc4c(-c5ccccc5F)cnn4c3)cc2)CC1 | 3.14% (active)
16 | CN(C)CCCC1(c2ccc(F)cc2)OCc2cc(-c3ccc(C(F)(F)F)nc3)ccc21 (stereo unspecified) | 78.4% (inactive)
17 | Cn1cc(-c2nc(-c3c[nH]c4ncccc34)cs2)c2cc(Cl)ccc21 | 31.2% (inactive)
18 | CCC(CC)C(=O)OC(C)COc1ccc(C(C)(C)C)cc1 (stereo unspecified) | 109% (inactive)
19 | NCCNc1nc(-c2ccccc2)nc2nc(-c3ccccc3)oc12 | 70% (inactive)
20 | CCCCN1CCCCn2c1nc1c2c(=O)n(C)c(=O)n1C | 108% (inactive)
21 | CCc1nnc(NC(=O)c2ccoc2COc2ccccc2)s1 | 24.3% (inactive)
22 | CC1(C)C(=O)/C(=C\c2cccnc2)C[C@]2(C)[C@H]3CC[C@@H]4[C@@H](C(=O)/C=C/c5ccncc5)CC[C@@]4(C)[C@]3(C)CC[C@@H]12 | -36% (active)
23 | N#C/C(=C\c1ccc(-c2ccc(Br)cc2)o1)c1nc(-c2ccco2)cs1 | 80.1% (inactive)
24 | C[C@H]1OC(=O)/C=C/[C@@H](O)[C@@H](O)CCCCCCCC[C@@H]1O | 101% (inactive)
25 | CC[C@]12C=CCN3CC[C@@]4(c5cc([C@H]6CCC(=O)N6)c(OC)cc5N(C)[C@H]4[C@@](O)(C(=O)OC)[C@@H]1OC(C)=O)[C@@H]32 | 104% [2.5 µM] (inactive)
26 | NC1=C(C/C(N)=N\O)C(c2ccccc2Cl)c2c(ccc3ccccc23)O1 (stereo unspecified) | 47.7% (inactive)
27 | Cn1cccc1/C=C1/SC(=S)N(CCc2ccc(O)cc2)C1=O | 22.7% (inactive)

Test system: SNB-75 CNS
Experiment: as above
Details: 10 µM unless noted

Row | SMILES | growth
28 | COC(=O)[C@]12CC[C@@H](C)[C@H](C)[C@@H]1C1=CC(=O)[C@@H]3[C@@]4(C)C[C@@H](OC(C)=O)[C@H](OC(C)=O)[C@@](C)(COC(C)=O)[C@@H]4C(=O)C[C@@]3(C)[C@]1(C)CC2 | 55.6% (inactive)
29 | COc1ccc(/C(=C\c2ccc3c(c2)OCO3)C(=O)Nc2nc3ccccc3s2)cc1OC | 94.3% (inactive)
30 | O=C1c2cccc3cccc(c23)C(=O)N1CC#Cc1ccc2c3c(cccc13)C(=O)N(CCO)C2=O | 69.9% (inactive)
31 | CCCCC/C(=C\c1ccccc1)C1OC(C)C(C)O1 (stereo unspecified) | 92.2% (inactive)
32 | COc1ccc2c(c1)c(-c1nc(-c3c[nH]c4ncccc34)cs1)cn2CCNC(=O)OC(C)(C)C | 68.2% (inactive)
33 | COc1ccc(C2c3ccccc3NC(=O)N2C2CCN(C)CC2)c(OC)c1 (stereo unspecified) | 72.7% (inactive)
34 | COc1cccc(-c2nn(-c3ccccc3)cc2-c2ccnc(NCCCNS(=O)(=O)c3ccc(Cl)cc3)c2)c1 | 71.2% (inactive)
35 | CC(CNc1nc(Nc2ccc(Cl)c(Cl)c2)nc(C(Cl)(Cl)Cl)n1)N(C)C (stereo unspecified) | -18.9% (active)
36 | COc1ccc2c(c1)c1nc3cc(C)c(C)cc3nc1n2CCN(C)C | 22.2% (inactive)
37 | Oc1cc(/C=C/c2nc(N3CCOCC3)c3cc(Cl)c(Cl)cc3n2)cc(O)c1O | 91.5% (inactive)
38 | COC(=O)CCCCCn1c2ccccc2c2c3c(c4c5ccccc5[nH]c4c21)C(=O)N(O)C3=O | 92% (inactive)
39 | NCCn1cc(-c2nc(-c3c[nH]c4ncccc34)cs2)c2ccccc21 | 61.9% (inactive)
40 | O=C1c2ccccc2NC(c2cn(-c3ccccc3)nc2-c2cccnc2)N1Cc1ccccc1 (stereo unspecified) | 92.9% (inactive)
41 | COc1cnc2c(c1)C(=O)c1c-2n(CCCNCCN2CCOCC2)c(=O)c2cc([N+](=O)[O-])ccc12 | -4.98% (active)
42 | CCCCC[C@H]1C/C=C2/C(=O)C=C[C@@H]2C/C=C\CCCC(=O)O[C@@H](CCCCC)C/C=C2/C(=O)C=C[C@@H]2C/C=C\CCCC(=O)O1 | -80.8% (active)
43 | COc1ccc2c(c1)c(-c1nc(-c3c[nH]c4ncccc34)cs1)cn2CCCN1CCCCC1 | 46.9% (inactive)
44 | CCN(CC)CCCCCCNc1ccnc2cc(Cl)ccc12 | 87% (inactive)
45 | N#Cc1c(-c2ccc(O)cc2)c2c(N)nn(-c3ccccc3)c2[nH]c1=O | 104% (inactive)
46 | CC(C)(C)c1[nH]nc2c1C(c1cc3ccccc3[nH]c1=O)Nc1cc(C(=O)OCc3ccccc3)ccc1N2 (stereo unspecified) | 71.7% (inactive)
47 | c1cnc2[nH]cc(-c3csc(-c4cn(CCCN5CCCCC5)c5ccccc45)n3)c2c1 | 60.2% (inactive)

Row | SMILES | growth
48 | COC(=O)[C@]12CC[C@@H](C)[C@H](C)[C@@H]1C1=CC[C@@H]3[C@@]4(C)CC(=O)[C@H](OC(=O)c5ccco5)[C@@]5(C)COC(=C45)C[C@@]3(C)[C@]1(C)CC2 | 41.7% (inactive)
49 | O=C1/C(=C\C(Cl)=C/c2ccc([N+](=O)[O-])cc2)SC(=S)N1CCc1ccc(O)cc1 | -27.7% (active)
50 | O=c1c(CNc2ccc(S(=O)(=O)Nc3ncccn3)cc2)coc2ccccc12 | 79.4% (inactive)
51 | CCN(CC)CCCCCNc1cc(OC(=O)c2ccccc2)cc2cccnc12 | 70.9% (inactive)
52 | COc1cc2c(cc1-c1c(C)noc1C)ncc1nc(C3CC3)n([C@H](C)COC(F)F)c12 | 34.3% (inactive)
53 | COc1cc2nc(Cl)nc(Nc3cccc(C(=O)/C=C/c4ccc(F)cc4)c3)c2cc1OC | 88.3% (inactive)
54 | CN1CCN(CCOc2ccc(-c3cnc4c(-c5ccccc5F)cnn4c3)cc2)CC1 | 120% (inactive)
55 | CN(C)CCCC1(c2ccc(F)cc2)OCc2cc(-c3ccc(C(F)(F)F)nc3)ccc21 (stereo unspecified) | 41.7% (inactive)
56 | Cn1cc(-c2nc(-c3c[nH]c4ncccc34)cs2)c2cc(Cl)ccc21 | 63.6% (inactive)
57 | CCC(CC)C(=O)OC(C)COc1ccc(C(C)(C)C)cc1 (stereo unspecified) | 94.8% (inactive)
58 | NCCNc1nc(-c2ccccc2)nc2nc(-c3ccccc3)oc12 | 61.9% (inactive)
59 | CCCCN1CCCCn2c1nc1c2c(=O)n(C)c(=O)n1C | 94.1% (inactive)
60 | CCc1nnc(NC(=O)c2ccoc2COc2ccccc2)s1 | 8.1% (active)
61 | CC1(C)C(=O)/C(=C\c2cccnc2)C[C@]2(C)[C@H]3CC[C@@H]4[C@@H](C(=O)/C=C/c5ccncc5)CC[C@@]4(C)[C@]3(C)CC[C@@H]12 | 62.6% (inactive)
62 | N#C/C(=C\c1ccc(-c2ccc(Br)cc2)o1)c1nc(-c2ccco2)cs1 | 78.9% (inactive)
63 | C[C@H]1OC(=O)/C=C/[C@@H](O)[C@@H](O)CCCCCCCC[C@@H]1O | 90.5% (inactive)
64 | CC[C@]12C=CCN3CC[C@@]4(c5cc([C@H]6CCC(=O)N6)c(OC)cc5N(C)[C@H]4[C@@](O)(C(=O)OC)[C@@H]1OC(C)=O)[C@@H]32 | 81.6% [2.5 µM] (inactive)
65 | NC1=C(C/C(N)=N\O)C(c2ccccc2Cl)c2c(ccc3ccccc23)O1 (stereo unspecified) | 75.2% (inactive)
66 | Cn1cccc1/C=C1/SC(=S)N(CCc2ccc(O)cc2)C1=O | 41.2% (inactive)
